Source: PubChem
An excerpt weighted towards active compounds, which were near 1.5% of everything screened.
AID504770: growth inhibition of E. coli YBA685, primary screen, V. cholerae RctB inhibitors; 130,000 compounds, 0.27% hits; AID 504770, 2011; E. coli YBA685 rctB-dependent plasmid, OD600 growth, 3 h; hits give low values; z-score (concentration not given with the values); in the data active = z-score below about -2, passing the limit was not always enough
MbtI inh: MbtI salicylate synthase inhibitors, primary screen, biochemical, fluorescence intensity | P9WFX0 | purified MbtI enzyme, fluorescence intensity read-out | inhibition, % (no concentration beside the values) | 100,000 compounds, 0.89% hits | AID 493033, 2011; in the data active = inhibition mostly above about 56%, no sharp cut-off; inactive = mostly below about 77%
Target sequence (P9WFX0 whole entry, looked up): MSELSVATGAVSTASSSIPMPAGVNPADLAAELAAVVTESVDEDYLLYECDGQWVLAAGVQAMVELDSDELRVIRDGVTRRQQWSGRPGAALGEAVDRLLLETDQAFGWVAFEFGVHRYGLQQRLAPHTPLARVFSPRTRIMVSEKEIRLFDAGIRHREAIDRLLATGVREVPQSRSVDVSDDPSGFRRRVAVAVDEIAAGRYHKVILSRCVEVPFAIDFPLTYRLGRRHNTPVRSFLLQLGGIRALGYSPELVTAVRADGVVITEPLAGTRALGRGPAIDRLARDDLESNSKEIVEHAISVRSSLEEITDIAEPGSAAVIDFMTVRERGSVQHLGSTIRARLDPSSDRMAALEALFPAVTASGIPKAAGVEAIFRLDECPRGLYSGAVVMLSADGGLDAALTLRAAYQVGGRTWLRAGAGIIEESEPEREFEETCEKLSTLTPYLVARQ
Polio RdRp inh: poliovirus RdRp elongation inhibitors, primary screen, biochemical, fluorescence polarization, total intensity; Genome polyprotein (Poliovirus type 1 (strain Mahoney)), P03300; 150,000 compounds, 0.66% hits; % elongation, % (compound at 16.7 µg/mL); poliovirus polymerase elongation; hits give low values; in the data active = % elongation below about 90%
Mtb MenB inh: M. tuberculosis MenB inhibitors, primary screen, biochemical, absorbance. 1,4-dihydroxy-2-naphthoyl-CoA synthase (Mycobacterium tuberculosis (strain ATCC 25618 / …. MenB enzyme assay, absorbance read-out. inhibition, % (test concentration not listed). 100,000 compounds, 0.43% hits. AID 540299, 2011; in the data active = inhibition above about 21%, passing the limit was not always enough
Numbers without * were called inactive; i = inactive; / = no result given.

SMILES	AID504770	MbtI inh	Polio RdRp inh	Mtb MenB inh
CCN(CC)CC(=O)Nc1ccc(S(N)(=O)=O)cc1	-0.6	9.9	100.0	3.2
CCN(CC)S(=O)(=O)c1ccc(Cl)c(C(=O)OC)c1	1.8	-14.1	102.0	-15.8
CNC(=O)Oc1c(Br)cc2sc(=O)oc2c1Br	0.05	99.5*	95.0	9.0
CC1COC2=C(N3CCN(C)CC3)C(F)=CC3C(=O)C(C(=O)O)=CN1C23 (stereo not given)	-6.4*	-102.0	98.0	2.3
Cc1ccc(S(=O)(=O)N=C2C=CC(=NS(=O)(=O)N(C)C)C=C2)cc1	-1.35	96.6	104.0	-19.4
S=c1[nH]nc(-c2ccccc2)n1-c1ccccc1	0.05	3.2	101.0	-17.1
Cc1nc(-c2ccc(-c3noc(C)n3)cc2)no1	-0.65	/	/	/
O=C1NC(=S)S/C1=C\c1ccccc1C(F)(F)F	2.75	/	/	/
CSc1ncc(F)c(N(C)C)n1	0.3	/	102.0	-6.8
Oc1ccc(C(=S)N2CCOCC2)cc1	1.45	52.0	101.0	-6.7
Cc1snnc1C(=O)Oc1ccccc1-c1nnco1	0.6	-60.9	78.0*	9.8
O=C1OC(c2ccccc2)OC(=O)C1=Cc1cccs1 (stereo not given)	-1.45	65.0*	101.0	-3.7
O=C1CSc2sc(=S)sc2S1	-0.8	46.9	88.0*	-121.0
CC(C)NC(=O)c1oc2ccccc2c1CSC1=NCCS1	-0.2	-9.4	103.0	-2.4
N#Cc1ccc(COC(=O)C2CCCCN2S(=O)(=O)c2cccc3nsnc23)cc1 (stereo not given)	-0.9	-1.5	42.0*	-3.5
CC(C)(C)NC(=O)Cc1csc2nc(-c3ccccc3)cn12	-1.05	-16.1	102.0	-9.6
O=C1c2ccccc2-c2n[nH]c(=S)nc21	-2.6*	27.4	76.0*	i
O=C1OCC(CO)N1c1ccccc1 (stereo not given)	1.4	/	90.0*	-43.1
COc1ccc(Cl)cc1NC1=NC2CS(=O)(=O)CC2S1 (stereo not given)	0.2	63.0*	99.0	-16.6
CC1=CC(C)(C)N=C(Nc2nc(C)c3cc(C)cc(C)c3n2)N1	-0.9	/	76.0*	-19.7
CCOc1ccc(N2C(=O)CC(NCCNC(=O)c3ccc(Cl)cc3)C2=O)cc1 (stereo not given)	0.85	4.8	102.0	26.9*
Cc1ccc(S(N)(=O)=O)cc1C(=O)NC(C)C	-0.6	-24.8	100.0	-4.3
O=C1NC(=O)/C(=C\c2ccccc2C(F)(F)F)S1	-0.4	100.2*	103.0	-19.9
COc1ccc(C(=O)NCC23C=CC(O2)C2C(=O)N(c4ccccc4C)C(=O)C23)cc1 (stereo not given)	-0.2	65.3*	103.0	-1.5
Cc1c(C#N)c(NC(=O)CN2CCCCC2C)n(Cc2ccco2)c1C (stereo not given)	-0.15	-6.2	103.0	-8.9
SMILES	AID504770	MbtI inh	Polio RdRp inh	Mtb MenB inh
O=C(Oc1ccc2oc(-c3ccco3)cc(=O)c2c1)c1ccccc1	1.35	36.2	102.0	9.0
c1ccc(CN2CCN(Cc3ccc4c(c3)OCCO4)CC2)cc1	0.25	-2.3	100.0	8.5
O=C(O)c1ccc(S(=O)(=O)Nc2ccc3oc(=O)sc3c2)cc1	-1.45	77.9*	/	/
COC(=O)C1CCN(S(=O)(=O)c2cccc3nsnc23)CC1	-0.4	-16.1	98.0	9.7
COc1ccc(CCN2COc3ccc4c5c(oc4c3C2)C(=O)c2ccccc2C5=O)cc1OC	0.1	1.8	98.0	-13.1
O=C(CSc1ccc2ccccc2c1)NCCc1ccc(O)c(O)c1	-0.3	92.8*	100.0	/
CCOc1ccc(NC(=O)CN(C2=NC3CS(=O)(=O)CC3S2)c2ccccc2)cc1 (stereo not given)	0.35	7.2	102.0	7.0
CN1C(=O)/C(=c2/[nH][nH]c(=O)/c2=C\C=C\c2ccccc2)C(=O)c2ccccc21	1.8	/	84.0*	-13.8
O/N=C(/c1ncon1)N1CCN(c2ccccc2)CC1	-0.85	2.8	99.0	14.8
COc1ccc(/C=C/C(=O)Nc2ccccc2)cc1	-0.75	13.4	101.0	3.1
O=C(Nc1ccc2c3c(cccc13)S(=O)(=O)N2)c1ccccc1	-0.65	/	105.0	-42.5
CCOC(=O)C(Sc1nc2c(c(=O)[nH]1)CCCC2)c1ccccc1 (stereo not given)	-0.35	73.7*	/	-9.5
CN(C)S(=O)(=O)N=C1C=CC(=NS(=O)(=O)N(C)C)C=C1	-0.15	9.8	88.0*	-3.1
O=C(O)C(CO)c1ccccc1 (stereo not given)	0.1	0.5	98.0	26.2*
O=C1C(Sc2ncn[nH]2)=C/C(=N/S(=O)(=O)c2cccs2)c2ccccc21	0.45	90.1	87.0*	-29.7
Cc1nn(-c2ccccc2)nc1CNS(C)(=O)=O	-0.65	10.7	102.0	-11.4
Cc1cc(C(=O)OCC(=O)c2ccc3[nH]c(=O)[nH]c3c2)c2ccccc2n1	-0.25	-3.1	90.0*	-10.1
COC(=O)c1c(-c2cccs2)csc1NC(=O)c1cc(OC)c(OC)c(OC)c1	/	/	73.0*	/
